Reference: a collection of fitness landscapes (doi:10.1016/j.celrep.2020.107928)
Over roughly 81,000 sequences, “one-hybrid fitness for binding NBS DNA” has its median near -0.1; the highest 2% begin near 0.36. This is one part of a sample in which the highest values are shown more often than they occur.

B1: Caulobacter ParB omega fusion; a variant is named by its letters at X, in order, B8GW30 (parent)
chain: MESVVVGEPGMSEGRRGLGRGLSALLGEVDAAPAQAPGEQLGGSREAPIEILQRNPDQPRRTFREEDLEDLSNSIREKGVLQPILVRPSPDTAGEYQIVAGERAWRAAQRAGLKTVPIMVRELDDLAVLEIGIIENVQRADLNVLEEALSYKVLMEKFERTQENIAQTIGKSXSHVANXMRLLXLPDEVQSYLVSGELTAXHARAIAAAADPVALAKQIIEGGLSVRETEALARKAPNLSAGKSKGGRPPRVKDTDTQALESDLSSVLGLDVSIDHRGSTGTLTITYATLEQLDDLCNRLTRGI

Variants of: B1
Test: one-hybrid fitness for binding NBS DNA (the Noc-binding site; scaled: cognate 1, non-cognate 0); higher = stronger binding
Conditions: with NBS DNA site
Method in brief: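 The reporter was HIS3, with the binding site 19 bp from the promoter, in E. coli USO used for bacterial one-hybrid selection of Caulobacter ParB libraries with four specificity codons randomised. Growth was on M9 lacking histidine, with 0.1 mM IPTG and 5 mM 3-AT, for 48 hours at 37°C. Illumina sequencing covered plasmids before and after selection; three replicate libraries were pooled and variants with under 10 reads dropped. A fitness score is the log change in variant-to-wild-type read ratio, rescaled to the cognate and non-cognate references.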

| Variant | one-hybrid fitness for binding NBS DNA |
| --- | --- |
| YEPF | ≤ 0.2 |
| HTTL | ≤ 0.2 |
| YPNR | ≤ 0.2 |
| EHEC | ≤ 0.2 |
| THMK | ≤ 0.2 |
| KSWR | ≤ 0.2 |
| KPGR | ≤ 0.2 |
| KRQR | 0.552 |
| KSHR | ≤ 0.2 |
| KPWR | ≤ 0.2 |
| KCHR | ≤ 0.2 |
| KRHR | 0.616 |
| KCGR | ≤ 0.2 |
| KRGR | 0.557 |
| KCQR | ≤ 0.2 |
| DRQR | ≤ 0.2 |
| KRWR | 0.578 |
| NSRQ | ≤ 0.2 |
| TYKN | ≤ 0.2 |
| HHDR | ≤ 0.2 |
| DNHG | ≤ 0.2 |
| KRER | 0.368 |
| KCER | ≤ 0.2 |
| KCNR | 0.223 |
| NRSR | ≤ 0.2 |

| Variant | one-hybrid fitness for binding NBS DNA |
| --- | --- |
| KRNR | 0.661 |
| KSER | ≤ 0.2 |
| DRLR | ≤ 0.2 |
| KCLR | ≤ 0.2 |
| KRSR | 0.561 |
| KCSR | ≤ 0.2 |
| KRDR | 0.336 |
| KRLR | 0.456 |
| IRGF | ≤ 0.2 |
| RLMT | 0.335 |
| QCPH | ≤ 0.2 |
| TMHT | ≤ 0.2 |
| KRPR | 0.239 |
| KRRD | ≤ 0.2 |
| KRRR | 0.787 |
| NRCR | ≤ 0.2 |
| KPYR | ≤ 0.2 |
| KRRK | 0.319 |
| KCCR | ≤ 0.2 |
| KRYR | 0.545 |
| KRIR | 0.378 |
| KRCR | 0.55 |
| KCIR | ≤ 0.2 |
| KCYR | ≤ 0.2 |
| GERG | ≤ 0.2 |

| Variant | one-hybrid fitness for binding NBS DNA |
| --- | --- |
| HQHR | ≤ 0.2 |
| VMTL | ≤ 0.2 |
| CRHA | ≤ 0.2 |
| HMKG | ≤ 0.2 |
| THLW | ≤ 0.2 |
| GMMA | ≤ 0.2 |
| QTYE | ≤ 0.2 |
| QSRE | 0.22 |
| QTVE | ≤ 0.2 |
| QRVE | ≤ 0.2 |
| QPRE | ≤ 0.2 |
| QRKE | 0.368 |
| QCRE | 0.369 |
| QRYE | 0.207 |
| QTRE | 0.405 |
| QTDE | ≤ 0.2 |
| QTKE | 0.378 |
| QCKE | 0.297 |
| DNPC | ≤ 0.2 |
| TLCS | ≤ 0.2 |
| AKQC | ≤ 0.2 |
| YPSA | ≤ 0.2 |
| VEHK | ≤ 0.2 |
| IPPG | ≤ 0.2 |
| NQDG | ≤ 0.2 |

| Variant | one-hybrid fitness for binding NBS DNA |
| --- | --- |
| HSKR | ≤ 0.2 |
| CSCG | ≤ 0.2 |
| RDNI | ≤ 0.2 |
| RVSH | ≤ 0.2 |
| RVSD | ≤ 0.2 |
| RVSP | ≤ 0.2 |
| RVSF | ≤ 0.2 |
| RVSC | ≤ 0.2 |
| RVSS | 0.39 |
| RVSN | ≤ 0.2 |
| RVSR | 0.439 |
| RVST | 0.463 |
| TKDA | ≤ 0.2 |
| NVIT | ≤ 0.2 |
| NCKE | ≤ 0.2 |
| GYMR | ≤ 0.2 |
| VACG | ≤ 0.2 |
| GAQH | ≤ 0.2 |
| LKVD | ≤ 0.2 |
| RCFR | 0.376 |
| RFFR | ≤ 0.2 |
| RKAR | 0.597 |
| RKAN | ≤ 0.2 |
| RKFQ | ≤ 0.2 |
| RPFR | ≤ 0.2 |

| Variant | one-hybrid fitness for binding NBS DNA |
| --- | --- |
| RKAH | 0.322 |
| RKFK | ≤ 0.2 |
| RKFR | 0.443 |
| PSEM | ≤ 0.2 |
| VQGT | ≤ 0.2 |
| EMAT | ≤ 0.2 |
| MADF | ≤ 0.2 |
| PISS | ≤ 0.2 |
| CTLV | ≤ 0.2 |
| YGYV | ≤ 0.2 |
| RTVK | ≤ 0.2 |
| RTKQ | 0.356 |
| RTVT | 0.393 |
| RTVD | ≤ 0.2 |
| RTKC | 0.31 |
| RTKT | 0.724 |
| EDMY | ≤ 0.2 |
| WWLN | ≤ 0.2 |
| RCEN | ≤ 0.2 |
| DHID | ≤ 0.2 |
| PMHC | ≤ 0.2 |
| TEPL | ≤ 0.2 |
| PAKT | ≤ 0.2 |
| PFVA | ≤ 0.2 |
| GVMR | ≤ 0.2 |

| Variant | one-hybrid fitness for binding NBS DNA |
| --- | --- |
| QQKF | 0.356 |
| QQKT | 0.811 |
| QQVN | ≤ 0.2 |
| KQKT | 0.222 |
| QQVP | ≤ 0.2 |
| QQVT | 0.393 |
| DFWV | ≤ 0.2 |
| PKQR | ≤ 0.2 |
| TNGR | ≤ 0.2 |
| DAAG | ≤ 0.2 |
| CWHR | ≤ 0.2 |
| QAGS | 0.342 |
| QSGN | ≤ 0.2 |
| QTGT | 0.64 |
| QSGD | ≤ 0.2 |
| QAGN | ≤ 0.2 |
| QLGS | 0.322 |
| QSGT | 0.385 |
| QTGY | 0.312 |
| QLGH | ≤ 0.2 |
| QLGT | 0.369 |
| QAGT | 0.37 |
| QTGQ | 0.27 |
| DRLC | ≤ 0.2 |
| AHIW | ≤ 0.2 |

| Variant | one-hybrid fitness for binding NBS DNA |
| --- | --- |
| CMMG | ≤ 0.2 |
| SQTP | ≤ 0.2 |
| CRSF | ≤ 0.2 |
| KPEL | ≤ 0.2 |
| QPGT | ≤ 0.2 |
| QHGT | 0.385 |
| QCGT | 0.558 |
| QIGT | 0.331 |
| QHGS | 0.343 |
| QHGP | ≤ 0.2 |
| LTNG | ≤ 0.2 |
| SHCL | ≤ 0.2 |
| DTQK | ≤ 0.2 |
| GMQY | ≤ 0.2 |
| SYPN | ≤ 0.2 |
| QRPP | ≤ 0.2 |
| QRIS | 0.546 |
| QRIH | 0.335 |
| QRPS | 0.461 |
| QRIN | ≤ 0.2 |
| QRPD | ≤ 0.2 |
| TLDA | ≤ 0.2 |
| VTHW | ≤ 0.2 |
| PTMM | ≤ 0.2 |
| REHM | ≤ 0.2 |

| Variant | one-hybrid fitness for binding NBS DNA |
| --- | --- |
| TEDC | ≤ 0.2 |
| MFLM | ≤ 0.2 |
| WPQL | ≤ 0.2 |
| QDTP | ≤ 0.2 |
| SAMV | ≤ 0.2 |
| RTKA | 0.479 |
| RPKA | ≤ 0.2 |
| RFKA | ≤ 0.2 |
| RCKA | 0.423 |
| RKWA | 0.249 |
| RTPA | ≤ 0.2 |
| RKKA | 0.514 |
| RKVA | ≤ 0.2 |
| RSKA | 0.343 |
| RIKA | 0.327 |
| RTVA | ≤ 0.2 |
| RRKA | 0.712 |
| VDGR | ≤ 0.2 |
| KWPI | ≤ 0.2 |
| RNIK | ≤ 0.2 |
